From PubChem BioAssay come the findings set out here.

Each structure is given as a SMILES string. Activity calls are given as the source filed them. How the calls were made is not given here.

A short description of test [1]: enhancers of glutamate uptake in motor neurons, MN-1 cell line (AID 1612).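 Further: tested at 1 µM final; 0% = mean of DMSO vehicle wells on each plate; positive means more glutamate uptake than control and negative means less.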 To be noted: MN-1 motor neuron cells, stronger effect = higher value.
The nature of test [2]: reducers of polyQ inclusions in PC12 cells, cell-based, NGF-treated PC12, GFPQ80 (AID 1614).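 Further: lower means fewer inclusions and 0 means no inclusions at all.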 To be noted: PC12 NGF-treated GFP-polyQ80 inclusion reduction.
Test [3] in a line: suppressors of polyglutamine aggregation in yeast, 75Q-TubH (AID 1616). To be noted: S. cerevisiae 75Q-TubH polyglutamine aggregation suppression; stronger effect = higher value.
Test [4] in a line: hESC survival regulators, cell-based (AID 493140).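 Further: cells exposed to compounds for four days before counting.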 To be noted: human embryonic stem cell survival screen; stronger effect = higher value.

As for `CCOc1ccc(Cc2nccc3cc(OCC)c(OCC)cc23)cc1OCC`, the glutamate uptake change in test [1] worked out at 33.7%. In test [2], this compound had an inclusion score of 2. This compound showed an aggregation suppression score in test [3] of 1.07. Also, the survival in test [4] was 5.17 (inactive).
`CO[C@]12C[C@@H](COC(=O)c3cncc(Br)c3)CN(C)[C@@H]1Cc1cn(C)c3cccc2c13`: in test [1], the glutamate uptake change is 6.29%. In test [2], the inclusion score was found to be 2. In test [3], this compound registered an aggregation suppression score of 1.56. Further, the survival in test [4] is 7.92 (inactive).
Taken in the same sequence, the figures for `CCn1cc(C(=O)O)c(=O)c2cc(F)c(N3CCNCC3)nc21` were -7.7%, 2, 1.11 and 13.2 (inactive).
The like results for `CC(C)(Oc1ccc(Cl)cc1)C(=O)O` were, in that order, 12.1%, 2, 1.01 and 4.75 (inactive).
Taken in the same sequence, the figures for `COc1ccc2c(c1)c(CC(=O)OCC(=O)O)c(C)n2C(=O)c1ccc(Cl)cc1` were -11%, 2, 0.866 and 19.2 (inactive).
For the compound `NS(=O)(=O)c1cc2c(cc1Cl)NC(C(Cl)Cl)NS2(=O)=O` (centres undefined), in test [1], the glutamate uptake change is -0.6%. This compound showed an inclusion score in test [2] of 2. The compound also registered an aggregation suppression score in test [3] of 1.17. The survival in test [4] is 3.33 (inactive).
Taken in the same sequence, the figures for `CCN(CC)CCNC(=O)c1cc(Br)c(N)cc1OC` were -4.45%, 2, 1.35 and 5.42 (inactive).
Consider `Cc1c(NC(C)C)c(=O)n(-c2ccccc2)n1C`, for which the glutamate uptake change in test [1] worked out at 28.4%. This compound also came in with an inclusion score in test [2] of 2. Moreover, the aggregation suppression score in test [3] stood at 1.14. For the same compound, the survival in test [4] is 7.42 (inactive).
Take `C=CCSCC1Nc2cc(Cl)c(S(N)(=O)=O)cc2S(=O)(=O)N1` (centres undefined): in test [1], the glutamate uptake change is -15.5%. The same compound registered an inclusion score in test [2] of 2. In addition, the aggregation suppression score in test [3] turned out to be 0.983. Also, the survival in test [4] is 6.42 (inactive).
Consider `CCC(Cc1c(I)cc(I)c(N)c1I)C(=O)O` (centres undefined), for which, in test [1], the glutamate uptake change came out at 7.36%. In test [2], this compound yielded an inclusion score of 2. The compound further returned an aggregation suppression score in test [3] of 0.027. In addition, the survival in test [4] was 8.83 (inactive).
Taken in the same sequence, the figures for `CCN(CC)CCOC(=O)C(Cc1cccc2ccccc12)CC1CCCO1` (centres undefined) were -20.3%, 2, 1.03 and 5.33 (inactive).
Regarding `Nc1ccc(S(=O)(=O)Nc2nccs2)cc1`, in test [1], the glutamate uptake change stood at 13.7%. Besides, the inclusion score in test [2] amounted to 2. Moreover, the aggregation suppression score in test [3] is 1.31. Moreover, the survival in test [4] is 23.3 (inactive).
Taken in the same sequence, the figures for `CCOC(=O)c1ccc(N)cc1` were 13.1%, 1.5, 1.18 and 3.58 (inactive).
Taken in the same sequence, the figures for `Cn1c(=O)c2c(ncn2CC(O)CO)n(C)c1=O` (centres undefined) were 0%, 1, 1.31 and 34 (inactive).
Taken in the same sequence, the figures for `Cc1cc2cc3c(C)cc(=O)oc3c(C)c2o1` were -15.5%, 2, 0.635 and 6 (inactive).
As for `CC(=O)NS(=O)(=O)c1ccc(N)cc1`, in test [1], the glutamate uptake change amounted to 16.9%. The inclusion score in test [2] was determined as 2. Besides, the aggregation suppression score in test [3] came to 1.16. The survival in test [4] was 17.3 (inactive).
As for `NS(=O)(=O)c1cc2c(cc1Cl)NC(CSCc1ccccc1)=NS2(=O)=O`, the glutamate uptake change in test [1] is -3.22%. The inclusion score in test [2] was found to be 2. In test [3], this compound showed an aggregation suppression score of 1.51. In test [4], the survival was 3.08 (inactive).
Taken in the same sequence, the figures for `CC(=O)Nc1ccc(OCC(O)CNC(C)C)cc1` (centres undefined) were -0.19%, 2, 1.1 and 20.5 (inactive).
As for `O=C(COc1ccc(Cl)cc1)N1CCN(Cc2ccc3c(c2)OCO3)CC1`, the glutamate uptake change in test [1] turned out to be 0.58%. The inclusion score in test [2] is 2.5. The same compound gave an aggregation suppression score in test [3] of 1.39. The survival in test [4] was 7.17 (inactive).
Taken in the same sequence, the figures for `CC1(C)S[C@@H]2[C@H](NC(=O)[C@H](N)c3ccccc3)C(=O)N2[C@H]1C(=O)O` were -16.2%, 2, 1.58 and 14.2 (inactive).
The like results for `Cc1onc(-c2ccccc2Cl)c1C(=O)N[C@@H]1C(=O)N2[C@@H]1SC(C)(C)[C@@H]2C(=O)O` were, in that order, -4.39%, 2, 1.08 and 24.6 (inactive).
Taken in the same sequence, the figures for `O=C(O)c1ccccc1OP(=O)(O)O` were -7.63%, 2, 0.8 and 6.17 (inactive).
Consider `Cc1cc(-c2ccccc2)nnc1NCCN1CCOCC1`, for which, in test [1], the glutamate uptake change came out at 4.73%. The same compound had an inclusion score in test [2] of 1. In test [3], this compound returned an aggregation suppression score of 1.11. In addition, the survival in test [4] was 17.2 (inactive).
Turning to `CCOc1ccc(NC(C)=O)cc1`, the glutamate uptake change in test [1] is -13.8%. In test [2], the inclusion score was 1.5. Further, the aggregation suppression score in test [3] worked out at 0.296. Moreover, in test [4], the survival was 8.75 (inactive).
The like results for `NCCCC[C@H](N[C@@H](CCc1ccccc1)C(=O)O)C(=O)N1CCC[C@H]1C(=O)O` were, in that order, 1.96%, 2, 0.836 and 16.8 (inactive).
In the case of `Cc1cc(NC(=O)C2=C(O)c3ccccc3S(=O)(=O)N2C)no1`, in test [1], the glutamate uptake change was found to be 11.8%. The inclusion score in test [2] is 2. The aggregation suppression score in test [3] was -0.565. Also, in test [4], the survival is 12.4 (inactive).
The like results for `COc1ccccc1OCC(O)CO` (centres undefined) were, in that order, -12.9%, 2, 0.924 and 4.75 (inactive).
The like results for `Nc1ccc(C(=O)NCC(=O)O)cc1` were, in that order, -9.5%, 2, 1.33 and 1.83 (inactive).
`CCCCOc1ccc(CC(=O)NO)cc1`: the glutamate uptake change in test [1] was 0.25%. Moreover, the inclusion score in test [2] amounted to 2. Further, in test [3], the aggregation suppression score amounted to 1.14. For the same compound, the survival in test [4] is 12.2 (inactive).
The like results for `CCn1cc(C(=O)O)c(=O)c2cnc(N3CCCC3)nc21` were, in that order, -9.95%, 2, 1.27 and 4.5 (inactive).
Take `CC(C)(Sc1cc(C(C)(C)C)c(O)c(C(C)(C)C)c1)Sc1cc(C(C)(C)C)c(O)c(C(C)(C)C)c1`: in test [1], the glutamate uptake change is -0.51%. The same compound displayed an inclusion score in test [2] of 2. In test [3], the aggregation suppression score was 0.634. In addition, in test [4], the survival was 7.33 (inactive).
`c1ccc(CN(CC2=NCCN2)c2ccccc2)cc1`: the glutamate uptake change in test [1] worked out at 16%. This compound also gave an inclusion score in test [2] of 2. This compound came in with an aggregation suppression score in test [3] of 1.29. Also, the survival in test [4] was 15 (inactive).
As for `Cc1cc(C)nc(NS(=O)(=O)c2ccc(N)cc2)n1`, the glutamate uptake change in test [1] was determined as 2.45%. In test [2], this compound had an inclusion score of 2. The compound also showed an aggregation suppression score in test [3] of 1.21. Besides, in test [4], the survival is 3.75 (inactive).
As for `CCCCOC(=O)c1ccc(N)cc1`, in test [1], the glutamate uptake change is 19.2%. The same compound registered an inclusion score in test [2] of 2. Moreover, in test [3], the aggregation suppression score was 0.439. Besides, the survival in test [4] is 0.75 (inactive).
Taken in the same sequence, the figures for `CCCCC1(COC(=O)CCC(=O)O)C(=O)N(c2ccccc2)N(c2ccccc2)C1=O` were -2.57%, 2, 0.747 and 3.58 (inactive).
Regarding `Oc1ccc(Cl)cc1Cc1cc(Cl)ccc1O`, in test [1], the glutamate uptake change is -22.2%. Also, in test [3], the aggregation suppression score is -0.099.
The like results for `Cc1cc(O)cc(C)c1Cl` were, in that order, -5.88% and 0.248.
